# Screening data as filed in PubChem BioAssay.
# BCR signal inh = chronic active BCR signaling inhibition. ABC-DLBCL IkBa-CBG/CBR reporter, luminescence ratio, 4 h. Potency, µM (titrated, usually from 46.1 µM), without a hit: at the highest dose activity change, negative = inhibition, actives largely listed as inhibitors. hit rate 0.05% among 340,000. AID 493014; active = well fitted inhibition curve with a large enough effect in the signal ratio, with a control signal flat, not every such curve was filed as active; inconclusive = small, poorly fitted or top-dose-only effect, or effect the other way, or a change in a side signal; the % refers to the signal ratio;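 also: plate controls were basal doxycycline-induced cells for no effect and cells given 10 µM MG132 for full effect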
#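 TMD8 human ABC-DLBCL cells with doxycycline-inducible IκBα–green luciferase fusion and unfused red luciferase, in 0.5% FBS medium; compounds up to 46 uM, 4 h at 37C. Green/red luminescence ratio, filter-overlap corrected, fitted to concentration-response curves.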
# VP16 counter = Gal4-VP16 reporter inhibition counter-screen; Drosophila S2 Gal4-VP16 UAS-luciferase, luminescence, 20 h; Potency, µM (highest dose often 53.6 µM), for inactives: top-dose activity, negative = inhibition, actives largely listed as inhibitors; hit rate 3.5% among 310,000; AID 2546;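 also: Gal4-VP16 expression switched on by copper sulfate through the metallothionein promoter; % is scaled to controls: 0 for no effect and ±100 for the full control effect; nearly all actives have a fitted effect of over 50% in size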
# RORg inh = ROR gamma (mouse) transcription inhibition. Potency, µM (titrated, usually from 53.6 µM), inactives show at the highest dose activity change, negative = inhibition, hits mostly inhibitors. hit rate 5.4% among 310,000. Drosophila S2 Gal4-RORgamma UAS-luciferase reporter, 20 h; also: % is scaled to controls: 0 for no effect and ±100 for the full control effect; nearly all actives have a fitted effect of over 60% in size
# Target sequence (P51450 whole entry, looked up, the tested form may be a part): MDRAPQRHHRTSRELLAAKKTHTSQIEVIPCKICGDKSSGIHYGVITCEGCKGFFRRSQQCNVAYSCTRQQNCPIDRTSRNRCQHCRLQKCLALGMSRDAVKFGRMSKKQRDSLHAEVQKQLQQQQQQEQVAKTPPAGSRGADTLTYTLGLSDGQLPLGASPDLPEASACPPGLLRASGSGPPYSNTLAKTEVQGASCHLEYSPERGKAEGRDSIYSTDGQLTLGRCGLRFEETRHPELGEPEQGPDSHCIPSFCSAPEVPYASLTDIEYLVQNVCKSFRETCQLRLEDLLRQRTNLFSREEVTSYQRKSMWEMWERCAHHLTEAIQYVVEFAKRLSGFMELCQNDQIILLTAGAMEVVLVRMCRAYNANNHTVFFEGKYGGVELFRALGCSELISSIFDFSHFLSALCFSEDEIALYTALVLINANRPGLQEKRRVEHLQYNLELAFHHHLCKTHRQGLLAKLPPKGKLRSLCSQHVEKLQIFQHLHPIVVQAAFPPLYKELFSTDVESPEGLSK
#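 Drosophila Schneider cells stably carrying a metallothionein-driven Gal4 DBD–ROR gamma fusion and a UAS-Photinus luciferase reporter were exposed to compound for 1 hr, then induced with copper sulfate (700 uM final) for 20 hr at ambient temperature before luminescence reading.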
# Mito fusion act = inhibitors of mitochondrial division or activators of mitochondrial fusion; AID 485298; hit rate 0.23% among 320,000; Potency, µM (doses to about 46.1 µM), for the others: at the highest dose growth rescue (activation), most hits filed as activators; S. cerevisiae fusion-defective mutant growth rescue, CellTiterGlo 48 h; also: % of control where 0% means no effect; nearly all actives have a fitted effect of over 45% in size
#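 Growth-rescue viability read-out: after 48 h at the non-permissive 37C in glycerol/ethanol YPEG, yeast mitochondrial fusion mutants are measured by CellTiterGlo luminescence; compounds (23 nl pinned per well) restoring growth score as division inhibitors or fusion activators.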
# uPA surface inh = inhibitors of cell surface uPA generation | cell surface uPA generation assay, qHTS | Potency, µM (top dose mostly 38.3 µM), without a hit: top-dose activity change, negative = inhibition, actives largely listed as inhibitors | hit rate 0.31% among 330,000; active = well fitted inhibition curve with a large enough effect; inconclusive = small, poorly fitted or top-dose-only effect; inactive = no such curve, though single readings can be large or run the other way; tested in mouse RAW 264.7 cells; also: % is scaled to controls: 0 for no effect and ±100 for the full control effect; nearly all actives have a fitted effect of over 55% in size
# Integrin act MD = integrin-mediated muscular dystrophy alleviation activation; alpha7betagal myoblasts, beta-gal FDG fluorescence, 48 h; Potency, µM (top dose mostly 38.3 µM), inactives show top-dose activation, most hits filed as activators; hit rate 0.064% among 350,000;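 also: 100% = response of the positive control SU9516; nearly all actives have a fitted effect of over 60% in size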
#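 alpha7betagal+/- myoblasts (passage 13, 250/well) treated 48 h at 37C with compounds at 1:260 dilution of DMSO stock. Lysed, then beta-galactosidase activity read as FDG fluorescence (ex 480/em 540) after 30 min, with pre-read for autofluorescence.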
# * = called active by the depositor; ? = inconclusive; nt = no result shown; [ ] = dose if it differs, or a comment. Compounds with a hit are over-represented: about 5.5% of the library has one in this group of screens. Unless noted, calls follow the shape of the dose curve; as a rule, active = well fitted curve in the direction sought with a large enough effect; inconclusive = small, poorly fitted or top-dose-only effect, or another doubt; inactive = no such curve, though single readings can be large; an effect the other way counts as inactive or inconclusive. Potency is read from the fitted curve at half-maximal effect.
SMILES,BCR signal inh,VP16 counter,RORg inh,Mito fusion act,uPA surface inh,Integrin act MD
C[C@]12CCC3C(CC[C@H]4C[C@H](O)CC[C@]34C)C1CC[C@@H]2C(=O)CO (stereo not given in full),nt,nt,nt,18µM*,nt,nt
COC(=O)N1C(=O)[C@@](c2ccc(OC)cc2)(C(C)C)N1C(=O)OC,?,-3%,-40%,1%,6.3µM*,28%
COc1cc(C=C2C(=O)NC(=O)NC2=O)ccc1OCc1ccc([N+](=O)[O-])cc1,-2%,0%,4%,0%,-1%,12%
CN1CCN(c2ccc(CNS(=O)(=O)Cc3cccc(C(F)(F)F)c3)cc2)CC1,18%,?,30%,-6%,?,-47%
CCC(CC)c1nnc(NC(=O)CC(C)c2ccccc2)s1 (stereo not given),5%,-1%,-19%,0%,-1%,-14%
Cn1ccc(NC(=O)CCl)n1,?,4.5µM*,5µM*,-9%,-7%,-65%
CCOC(=O)CCN(SN(C)C(=O)Oc1cccc2c1OC(C)(C)C2)C(C)C,nt,29%,31%,nt,nt,nt
Brc1cccc(-c2ccccc2)c1,nt,1%,1%,nt,nt,nt
c1ccc(N=NNc2ccccc2)cc1,nt,5%,18%,nt,nt,nt
Cc1cccc(OC(=O)n2c(=S)oc3cc(Cl)ccc32)c1,-1%,?,?,?,-8%,42%
COc1ccc(C(=O)Nc2ccccc2C(=O)Nc2ccccc2C(=O)O)cc1,?,-22%,-18%,4%,-14%,?
CC1=C/C(=N\NC(=S)NCCc2ccccc2)CC(C)(C)C1,?,?,0.5µM*,14%,-2%,26%
O=C(N[C@H]1C/C=C\C[C@H](CC(=O)N(CCO)Cc2ccccc2)C(=O)NC[C@H](c2ccccc2)OC1=O)OCC1c2ccccc2-c2ccccc21,?,nt,nt,nt,-25%,-23%
COc1cc(/C=C(/C)[N+](=O)[O-])ccc1OCc1ccccc1Cl,?,?,4µM*,-19%,-19%,-66%
Cc1onc(-c2ccccc2)c1C(=O)Nc1ccc(S(=O)(=O)N2CCCC2)cc1,0%,-25%,8.9µM*,-3%,1%,-13%
COc1ccc(CN2C(=O)NC(=O)/C(=C\c3ccco3)C2=O)cc1,3%,-7%,-5%,-5%,3%,-11%
CC(=O)c1cn(Cc2ccccc2C#N)c2ccccc12,?,3.2µM*,?,6%,-4%,-56%
CCN1CC2(OC(=O)c3ccccc3NC(C)=O)CCC(OC)[C@]34C1[C@H](CC23)[C@@]1(O)C[C@H](OC)[C@H]2CC4C1(O)[C@H]2OC (stereo not given in full),nt,0%,11%,nt,nt,nt
C=C(C)C#N,nt,5%,12%,nt,nt,nt
Cc1cc(O)c(CN2CC=C(c3ccccc3)CC2)cc1C(C)C,-6%,9%,3%,-3%,-3%,?
CC1=C2C(=O)C3C(CC=C4C[C@@H](O)CC[C@@]43C)[C@@H]2CC[C@]12O[C@@H]1C[C@H](C)CN[C@H]1C2C (stereo not given in full),nt,-16%,-19%,nt,nt,nt
Cc1ccccc1Cn1cnc2c(oc3ccccc32)c1=O,?,26%,4µM*,-2%,9%,-17%
O=C(N/N=C/c1ccccc1OC(=O)N1CCOCC1)c1cccs1,?,13µM*,2.5µM*,7%,-2%,-12%
Brc1c(Br)c(Br)c2n[nH]nc2c1Br,nt,-24%,-61%,4.6µM*,nt,nt
CC(=O)Nc1c2sscc-2n(C)c1=O,nt,0.25µM*,0.4µM*,nt,nt,nt
SMILES,BCR signal inh,VP16 counter,RORg inh,Mito fusion act,uPA surface inh,Integrin act MD
CCN(CC)S(=O)(=O)c1cccc(-c2nnc(SCc3nnc(-c4cccs4)o3)n2N)c1,?,-7%,?,1%,-1%,-11%
O=C(Nc1cccc(Cl)c1)N1C[C@H]2C[C@@H](C1)c1cccc(=O)n1C2,0%,-1%,1%,-1%,-1%,15%
On1ccccc1=S,?,nt,nt,-17%,-17%,nt
Cc1cc(C(=O)Nc2ccc3c(c2)OCCO3)nn1C(C)(C)C,?,11%,-5%,0%,-25%,?
CCC[CH2][Sn]([Cl])([Cl])[Cl],nt,-9%,-6%,nt,nt,nt
CCn1nc(/C=C/c2ccccc2)nc2c(=O)n(C)c(=O)nc1-2,?,2%,28%,-1%,-17%,-34%
S=c1[nH]nc(-c2ccco2)n1-c1cccc2ccccc12,-5%,13µM*,7.9µM*,3%,4%,8%
COc1ccc(C(=O)O)cc1OC,nt,14%,20%,nt,1%,6%
O=Cc1cn(Cc2ccccc2F)c2ccccc12,?,-15%[10 µM],2µM*,6%,-5%,-8%
CC(=O)Nc1ccc(S(=O)(=O)N(C)CCOCc2ccccc2)cc1,-1%,-2%,-1%,1%,-10%,-48%
NNC(=S)NCCc1ccccc1,?,10µM*,3.5µM*,-5%,-2%,14%
Oc1ccc2c3c1O[C@H]1c4[nH]c5c(c4C[C@@]4(O)[C@@H](C2)N(CC2CC2)CC[C@]314)C[C@]1(O)[C@H]2Cc3ccc(O)c4c3[C@@]1(CCN2CC1CC1)[C@@H]5O4,nt,-4%,29%,nt,nt,nt
O=C(Nc1cccc(F)c1)N1CCC(c2ccccc2)CC1,?,0%,15%,6%,?,?
CCn1nc(-c2cccs2)nc2c(=O)n(C)c(=O)nc1-2,?,1.3µM*,0.79µM*,-27%,-19%,-58%
CN=C=O,nt,-4%,7%,nt,nt,nt
COc1ccc(CC2NCC(O)C2OC(C)=O)cc1 (stereo not given),nt,0.079µM*,?,nt,?,-66%
COc1cc2c(cc1OC)-c1c3c(cc4c1[C@@H](C2)N(C)CC4)OCO3,-18%,13µM*,?,-2%,?,-17%
COc1ccc(/C=N/Nc2cc(N3CCCC3)nc(N3CCCC3)n2)cc1,25%,-5%,13µM*,-3%,51%,-63%
